Test results as given in PubChem BioAssay (Tox21).
“And” between values parts separate entries of the source, which are not always exact repeats. Identical values can stand only once. Results filed as inconclusive are left out. Where a call stands in place of a potency, no number is given. A structure can be active in one record and inactive in another. The source made the active and inactive calls. Unless noted, calls come from the whole dose curve; as a rule, active = well fitted curve in the direction sought with a large enough effect in the repeat runs; inconclusive = weak or mixed curves; inactive = no such curve, though single readings can be large; an effect the other way counts as inactive or inconclusive.

Columns and labels:
[1] = A CellTox Green Cytotoxicity Assay to monitor cytotoxicity in HepG2 cells - 0 hour (AID 1224882); note: nearly all actives have a fitted effect of over 35% in size
Method in brief: (§1)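 Cytotoxicity was tracked as dead-cell DNA fluorescence in HepG2 cells treated with test compounds at 37 C; each time-point value comes from one kinetic series spanning 0, 8, 16, 24, 32 and 40 h.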

[2] = A CellTox Green Cytotoxicity Assay to monitor cytotoxicity in HepG2 cells - 32 hour (AID 1224883); note: nearly all actives have a fitted effect of over 50% in size
Method in brief: as §1

[3] = A CellTox Green Cytotoxicity Assay to monitor cytotoxicity in HEK293 cells - 8 hour (AID 1224884); note: nearly all actives have a fitted effect of over 35% in size
Method in brief: (§2)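 Real-time, in one plate: 600 HEK293 cells/well with dead-cell DNA dye, pinned compound after 5 h, 37 C incubation over 40 h; viable cells give no appreciable fluorescence.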

[4] = qHTS RealTime-Glo MT Cell Viability Assay in HepG2 cells - 16 hour (AID 1224885); note: nearly all actives have a fitted effect of over 50% in size
Method in brief: (§3)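 HepG2 cells were seeded at 600 cells/well together with NanoLuc luciferase and a cell-permeant prosubstrate, preincubated 5 h at 37 C/5% CO2, then pin-dosed with compounds in DMSO. Nonlytic luminescence from viable cells was read at each time point.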

[5] = qHTS RealTime-Glo MT Cell Viability Assay in HEK293 cells - 8 hour (AID 1224887); note: top concentration of the series differs between compounds; nearly all actives have a fitted effect of over 50% in size
Method in brief: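 Kinetic, non-lysing viability readout. Seed HEK293 (600/well) with reagent, incubate 5 h at 37 C/5% CO2, pin 23 nL compound in DMSO, incubate at 37 C, read luminescence at 0, 8, 16, 24, 32, 40 h.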

[6] = A CellTox Green Cytotoxicity Assay to monitor cytotoxicity in HEK293 cells - 16 hour (AID 1224888); note: nearly all actives have a fitted effect of over 35% in size
Method in brief: as §2

[7] = qHTS RealTime-Glo MT Cell Viability Assay in HepG2 cells - 0 hour (AID 1224889); note: nearly all actives have a fitted effect of over 50% in size; note: potency is the fitted concentration of half-maximal effect
Method in brief: as §3

[8] = A CellTox Green Cytotoxicity Assay to monitor cytotoxicity in HepG2 cells - 8 hour (AID 1224890); note: nearly all actives have a fitted effect of over 45% in size
Method in brief: as §1

[9] = qHTS assay to identify small molecule antagonists of the estrogen receptor alpha (ER-alpha) signaling pathway using the BG1 cell line in the presence of 0.1 nM 17-beta-estradiol - cell viability counter screen (AID 1259241); note: nearly all actives have a fitted effect of over 40% in size
Method in brief: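 VM7Luc4E2 cells (endogenous full-length ER-alpha, 4xERE-luciferase), cultured 5 days in charcoal-stripped serum, exposed to compounds with 0.1 nM 17beta-estradiol (final) for 22 hr at 37C. Viability read in same wells as live-cell protease fluorescence after 30 min.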

[10] = qHTS assay to identify small molecule antagonists of the androgen receptor (AR) signaling pathway using the MDA cell line in the presence of 0.5 nM R1881 - cell viability counter screen (AID 1259242); note: nearly all actives have a fitted effect of over 45% in size
Method in brief: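 Cells seeded at 3,000/well and allowed 5 hr at 37C, 0% CO2 before compound transfer and R1881 (0.5 nM final) addition; 16 hr later, live-cell protease fluorescence indicated cytotoxicity.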

[11] = qHTS assay to identify small molecule HDAC inhibitors (AID 1259364);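 note: wild-type HCT-116 cells with endogenous class I/II HDAC activity; top concentration of the series differs between compounds; nearly all actives have a fitted effect of over 45% in size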
Method in brief: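 HCT-116 wt cells, 1,500/well, overnight attach. Compounds (DMSO) 2 h, 37 °C. HDAC-Glo I/II, 30 min RT. Luminescence.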

[12] = qHTS assay to identify small molecule HDAC inhibitors - cell viability counter screen (AID 1259365)
Method in brief: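 Wild-type HCT-116 cells, 1,500/well, cultured overnight, then compound-treated 2 h at 37 C. Viability measured as ATP luminescence with CellTiter-Glo after 30 min at room temperature.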

[13] = qHTS assay to identify small molecule agonists of the sonic hedgehog signaling (Shh) pathway - cell viability counter screen (AID 1259366); note: nearly all actives have a fitted effect of over 50% in size
Method in brief: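 NIH/3T3-derived Gli1-Luc reporter cells, 2,000 per well, received compound after 4 h and were treated about 23 h at 37C. Viability measured in the same wells by CellTiter-Fluor fluorescence after 1 h.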

[14] = qHTS assay to identify small molecule antagonists of the sonic hedgehog signaling (Shh) pathway - cell viability counter screen (AID 1259367); note: nearly all actives have a fitted effect of over 55% in size
Method in brief: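 Fluorescence read-out (CellTiter-Fluor, 1 hr at 37C) taken after 23 hr compound treatment of 3T3 Gli1-Luc cells stimulated with conditioned medium. Cells were seeded at 2,000 per well and pre-incubated 4 hr.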

[15] = qHTS assay to identify small molecule agonists of the sonic hedgehog signaling (Shh) pathway (AID 1259368; calls by dose curve;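 note: NIH/3T3-derived 3T3Gli1-Luc cells carrying a stable Gli1-driven firefly luciferase reporter; series mostly up to about 92 µM; nearly all actives have a fitted effect of over 15% in size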)
Method in brief: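 Following a 24 hr incubation with DMSO-dissolved compounds at 37 C, 5% CO2, Gli1-Luc NIH/3T3-derived cells received luciferase reagent for 30 min at room temperature prior to luminescence measurement.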

[16] = qHTS assay to identify small molecule antagonists of the sonic hedgehog signaling (Shh) pathway (AID 1259369; calls by dose curve; note: nearly all actives have a fitted effect of over 45% in size; note: potency is the fitted concentration of half-maximal effect)
Method in brief: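 Read-out is luminescence from a firefly luciferase gene controlled by the Gli1 response element, in 3T3Gli1-Luc cells pre-incubated 4hr then exposed to compounds and conditioned medium for 24hr.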

[17] = molecular target: Androgen receptor (Homo sapiens) (UniProt P10275); assay: qHTS assay to identify small molecule antagonists of the androgen receptor (AR) signaling pathway using the MDA cell line in the presence of 0.5 nM R1881 (AID 1259243)
Androgen receptor (Homo sapiens), sequence (P10275 whole entry, looked up): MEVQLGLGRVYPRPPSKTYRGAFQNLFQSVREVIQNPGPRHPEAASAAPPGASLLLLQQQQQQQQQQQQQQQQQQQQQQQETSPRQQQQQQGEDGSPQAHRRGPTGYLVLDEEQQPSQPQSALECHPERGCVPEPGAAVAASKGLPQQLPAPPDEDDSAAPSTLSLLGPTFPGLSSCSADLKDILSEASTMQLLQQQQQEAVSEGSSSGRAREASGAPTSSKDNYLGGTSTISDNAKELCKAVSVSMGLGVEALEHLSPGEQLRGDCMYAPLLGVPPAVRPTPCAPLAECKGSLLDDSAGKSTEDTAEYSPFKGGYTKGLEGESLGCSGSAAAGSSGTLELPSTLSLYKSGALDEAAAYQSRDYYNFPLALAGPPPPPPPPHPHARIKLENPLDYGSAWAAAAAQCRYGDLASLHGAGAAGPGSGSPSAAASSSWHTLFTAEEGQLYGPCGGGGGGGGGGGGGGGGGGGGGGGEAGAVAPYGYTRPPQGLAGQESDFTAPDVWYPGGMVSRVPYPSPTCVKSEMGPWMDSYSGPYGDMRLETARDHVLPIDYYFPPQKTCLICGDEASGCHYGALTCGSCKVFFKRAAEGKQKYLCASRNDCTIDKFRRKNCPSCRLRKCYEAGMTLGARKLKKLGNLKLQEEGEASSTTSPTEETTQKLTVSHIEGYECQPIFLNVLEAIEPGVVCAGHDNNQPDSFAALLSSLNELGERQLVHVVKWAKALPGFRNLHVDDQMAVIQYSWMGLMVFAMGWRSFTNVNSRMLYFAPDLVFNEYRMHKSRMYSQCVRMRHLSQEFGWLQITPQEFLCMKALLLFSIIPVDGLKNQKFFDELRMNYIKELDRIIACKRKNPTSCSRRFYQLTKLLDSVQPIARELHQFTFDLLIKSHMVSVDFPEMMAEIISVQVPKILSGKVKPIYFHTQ
Method in brief: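 Luminescence from an AR/GR-responsive MMTV-luciferase construct in MDA-kb2 breast carcinoma cells, read 30 min after ONE-Glo, following 16 hr co-treatment with compounds and 0.5 nM R1881.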

[18] = molecular target: Estrogen receptor (Homo sapiens) (UniProt P03372); assay: qHTS assay to identify small molecule antagonists of the estrogen receptor alpha (ER-alpha) signaling pathway using the BG1 cell line in the presence of 0.1 nM 17-beta-estradiol (AID 1259244); note: nearly all actives have a fitted effect of over 50% in size; note: potency is the fitted concentration of half-maximal effect
Estrogen receptor (Homo sapiens), sequence (P03372 whole entry, looked up): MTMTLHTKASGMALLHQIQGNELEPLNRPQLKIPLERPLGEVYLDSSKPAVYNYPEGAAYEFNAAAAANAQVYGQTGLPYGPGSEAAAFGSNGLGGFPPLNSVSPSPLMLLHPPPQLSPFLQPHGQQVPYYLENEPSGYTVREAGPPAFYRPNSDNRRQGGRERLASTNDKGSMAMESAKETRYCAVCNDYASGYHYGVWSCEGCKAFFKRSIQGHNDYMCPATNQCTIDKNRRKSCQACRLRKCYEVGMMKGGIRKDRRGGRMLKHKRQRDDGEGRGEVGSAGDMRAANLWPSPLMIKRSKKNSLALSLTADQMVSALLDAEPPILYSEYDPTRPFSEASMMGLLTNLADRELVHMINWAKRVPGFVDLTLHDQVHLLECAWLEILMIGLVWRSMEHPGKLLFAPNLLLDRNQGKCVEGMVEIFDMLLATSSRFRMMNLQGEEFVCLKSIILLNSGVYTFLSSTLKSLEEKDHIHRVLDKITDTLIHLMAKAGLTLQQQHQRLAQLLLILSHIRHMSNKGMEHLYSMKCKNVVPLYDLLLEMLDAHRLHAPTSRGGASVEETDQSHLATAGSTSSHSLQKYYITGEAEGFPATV
Method in brief: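 Luciferase signal from VM7Luc4E2 ERE-reporter cells, co-dosed with test compound and 0.1 nM final 17beta-estradiol for 22 h, read with ONE-Glo.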

[19] = qHTS RealTime-Glo MT Cell Viability Assay in HEK293 cells - 24 hour (AID 1224886)
Method in brief: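 HEK293 cells were seeded at 600 cells/well together with NanoLuc luciferase and cell-permeant prosubstrate, preincubated 5 h at 37 C/5% CO2, then given compound in DMSO by pintool. Luminescence from viable-cell prosubstrate reduction was read repeatedly over 40 h.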

| SMILES | Potency [1] | Potency [2] | Potency [3] | Potency [4] | Potency [5] | Potency [6] | Potency [7] | Potency [8] | Potency [9] | Potency [10] | Potency [11] | Potency [12] | Potency [13] | Potency [14] | Potency [15] | Potency [16] | Potency [17] | Potency [18] | Potency [19] |
| --- | --- | --- | --- | --- | --- | --- | --- | --- | --- | --- | --- | --- | --- | --- | --- | --- | --- | --- | --- |
| CCOP(=O)(OCC)OCC | inactive | inactive | inactive | inactive | inactive | inactive | inactive | inactive | inactive | inactive | inactive | inactive | inactive | inactive | inactive | inactive | – | – | – |
| COP(=S)(OC)SCn1nnc2ccccc2c1=O | inactive | inactive | inactive | inactive | – | inactive | inactive | inactive | inactive | inactive | inactive | inactive | inactive | – | inactive | 30 µM (active) and inactive | 23.9 µM (active) and 17.2 µM (active) | – | – |
| CCN(CC)C(=O)C(C)Oc1cccc2ccccc12 (stereo not drawn) | inactive | inactive | inactive | inactive | inactive | inactive | 43.6 µM (active) | inactive | inactive | inactive | – | inactive | inactive | inactive | inactive | inactive | – | 61.1 µM (active) | – |
| c1ccc(C2CO2)cc1 (stereo not drawn) | inactive | inactive | – | inactive | inactive | inactive | inactive | – | inactive | inactive | inactive | inactive | inactive | inactive | inactive | inactive | – | – | inactive |
| CCCCSP(=O)(SCCCC)SCCCC | inactive | inactive | inactive | inactive | inactive | inactive | inactive | – | inactive | inactive | inactive | inactive | inactive | inactive | inactive | inactive | – | – | – |
| CN(C)P(=O)(N(C)C)N(C)C | inactive | inactive | inactive | inactive | inactive | inactive | inactive | inactive | inactive | inactive | – | inactive | inactive | inactive | inactive | inactive | – | inactive | – |
| COc1ccc(CO)cc1 | inactive | inactive | inactive | inactive | inactive | inactive | inactive | – | inactive | inactive | inactive | inactive | inactive | inactive | inactive | inactive | – | – | – |
